Here are results for 27 molecules from PubChem BioAssay (EPA / NIEHS).

Activity calls are given as the source filed them. Rule for the calls: active = hit-call score of the fitted dose curve at least 0.9, where 1 is the maximum; inactive = score below 0.9.

This assay is described as follows: CEETOX_H295R_MTT_cell_viability: Viability Assessment in the CeeTox HT-H295R MTT Assay (AID 2283718).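 For AC50: curve fitted both ways so AC50 may mark viability loss or gain.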 The procedure: CEETOX_H295R is a cell-based, multiplexed-readout assay that uses H295R, a human adrenal gland cell line, with measurements taken at 48 hours after chemical dosing in a 96-well plate.CEETOX_H295R_MTT_cell_viability is one of 23 assay component(s) measured or calculated from the CEETOX_H295R assay. It is designed to make measurements of cell number, a form of viability reporter, as detected with […] signals by MTT cytotoxicity assay technology.The assay component endpoint CEETOX_H295R_MTT_cell_viability was analyzed with bidirectional fitting relation to DMSO as the negative control and baseline of activity. Using a type of viability reporter in the MTT cytotoxicity assay, gain or loss-of-signal activity can be used to monitor cellular processes to understand changes in proliferation. To generalize the intended target to other relatable targets, this assay endpoint is annotated to cell cycle, where the subfamily is proliferation.
Cell culture and media preparation procedures were conducted in accordance with OECD Test No. 456 guidelines, with minor modifications. H295R cells (ATCC CRL-2128) were expanded for 5 passages and frozen in batches in liquid nitrogen. Prior to the steroidogenesis assay, H295R cells were thawed and passed at least 4 times. The maximum passage was 10. Cells were maintained in a 1:1 mixture of DMEM/F12 supplemented with 5ml/L ITS+ Premix (BD Bioscience) and 12.5 ml/L Nu-Serum (BD Bioscience). After seeding cells into 96-well plates at 50-60% confluency, cells were allowed to adhere overnight. Prior to chemical testing, culture medium was replaced with 175 uL medium containing 10 uM forskolin to stimulate steroidogenesis for 48 hours. Following prestimulation, forskolin medium was replaced with medium containing test chemical solubilized in DMSO (ensuring a final concentration of 0.1% DMSO). Test chemicals were incubated for 48 hours, then the medium was removed and split into 2 vials containing approximately 75uL each, and stored at -80 C prior to hormone analysis. For steroid quantification, media samples were shipped to OpAns, LLC (Durham, NC) on dry ice, and samples were thawed to room temperature prior to liquid-liquid extraction. Steroid hormones were extracted from media samples using methyl tertbutyl ether (MTBE). An extra derivatization with dansyl chloride was included for estrogen (estrone and estradiol) detection only. Steroid hormones were separated by HPLC, eluted using a reverse phase C18 gradient with electrospray positive ionization, followed by quantification by tandem mass spectrometry (MS/MS). Data were acquired on a MassHunter Workstation Acquisition version B03.01 (Agilent Technologies, Inc.) and processed using MassHunter Quantitative Analysis for QQQ. Accuracy was determined for each hormone analyte from 3 standards to determine upper and lower limits of quantification (ULOQ and LLOQ, respectively) using a 7-point standard curve. Precision and accuracy of the extraction and quantification methods were calculated as the percent relative standard deviation (%RSD) of the spiked standards and percent spiked standard recovered, respectively. The goal was to achieve 100% accuracy (i.e., recover all spiked-in standard at quantification with minimal loss during run time) and good precision (i.e., have %RSD <15% to ensure reproducibility). Test medium was removed following chemical exposure, and cell viability was evaluated in the same wells by MTT. MTT procedures were as follows: after removal of test medium, 500 uL of 0.5 mg/ml of 3-[4,5-dimethylthiazol-2-y]2,5-diphenyltetrazoliumbromide solution was added to the cells. Following a 4-hour incubation at 37 C and 5% CO2 to allow formazan-crystal formation, the MTT solution was removed and blue formazan salt crystals were solubilized using 500uL anhydrous isopropanol with shaking for 20 minutes. Absorbance was read at 570 and 650nm using a Packard Fusion microplate reader. […]
As for `CCCCCOC(=O)COc1cc(N2C(=O)C3=C(CCCC3)C2=O)c(F)cc1Cl`, the result was inactive. `C#CCOC(=O)[C@@H](C)Oc1ccc(Oc2ncc(Cl)cc2F)cc1`: the molecule was called inactive. `CC(=O)S[C@@H]1CC2=CC(=O)CC[C@]2(C)[C@H]2CC[C@@]3(C)[C@@H](CC[C@@]34CCC(=O)O4)[C@H]12`: the molecule was classed as inactive. Same read-out and setting: as for `C#C[C@]1(O)CC[C@H]2[C@@H]3CCC4=CC(=O)CC[C@@H]4[C@H]3CC[C@@]21CC`, the entry is “inactive”. As for `CSC(=O)c1cccc2nnsc12`, the molecule was classed as inactive.

Turning to `CCCCC(CC)CN1C(=O)C2C3C=CC(C3)C2C1=O` (configuration not stated), the molecule was classed as inactive.

In the case of `c1ccc(Nc2ccccc2)cc1`, the outcome was inactive. Same read-out and setting: next, `CC1(C)C(C=C(Cl)Cl)C1C(=O)OCc1cccc(Oc2ccccc2)c1` (configuration not stated): “inactive”; `S=C([S-])NCCNC(=S)[S-].[Mn+2]`: “inactive”. On to `C=CCOC(Cn1ccnc1)c1ccc(Cl)cc1Cl` (configuration not stated), for which the call was inactive. As to `CC(C)(C)[C@@H](O)[C@@H](Cc1ccc(Cl)cc1)n1cncn1`, the molecule was called inactive.

`S=C(S)NCCNC(=S)S.[Mn+2].[S-]C([S-])=NCCN=C([S-])[S-].[Zn+2]`: the AC50 was 1.19 µM (active). For the molecule `C[C@]12C[C@H](O)[C@H]3[C@@H](CCC4=CC(=O)CC[C@@]43C)[C@@H]1CC[C@@H]2C(=O)CO`, the molecule was called inactive.

With `CCCN(CCC)C(=O)SCC`, the result was inactive.

For the molecule `CCOC(=O)c1ccc(O)cc1`, the outcome was inactive. As to `CC(=O)[C@H]1CC[C@H]2[C@@H]3CCC4=CC(=O)CC[C@]4(C)[C@H]3CC[C@]12C`, the molecule was called inactive. On the same count and under the same terms, as for `O=C(Nc1ccc([N+](=O)[O-])cc1Cl)c1cc(Cl)ccc1O`, the entry is “inactive”; as for `CCCCOCCOCCOCc1cc2c(cc1CCC)OCO2`, “inactive”. In the case of `CCNc1nc(N)nc(Cl)n1`, the outcome was inactive.

Take `CN(C)C(=O)Nc1ccc(Cl)c(Cl)c1`: the outcome was inactive. On the same count and under the same terms, next, `Oc1ccc(C(c2ccc(O)cc2)C(Cl)(Cl)Cl)cc1`: “inactive”. Still for that read-out and setting: as for `c1ccc2[nH]c(-c3cscn3)nc2c1`, the entry is “inactive”.

For `CCCCC(CC)COC(=O)c1ccccc1C(=O)O` (configuration not stated), the call was inactive.

Regarding `CCCCOC(=O)[C@@H](C)Oc1ccc(Oc2ccc(C(F)(F)F)cn2)cc1`, the result was inactive. The same measure, in the same setting: next, `COC(=O)c1ccccc1C(=O)O`: “inactive”; `CC(C)(c1ccc(O)cc1)c1ccc(O)cc1`: “inactive”. `CCN(Cc1c(F)cccc1Cl)c1c([N+](=O)[O-])cc(C(F)(F)F)cc1[N+](=O)[O-]`: the AC50 was 13.3 µM (active).

Broadly, the AC50 is the concentration giving half of the maximal activity seen.
